ChEMBL document CHEMBL4513216, “Probing the Open Global Health Chemical Diversity Library for Multistage-Active Starting Points for Next-Generation Antimalarials” (ACS Infect Dis, 2020)
Out of some 68,000 compounds screened, about 2,700 (4%) showed an effect of 50% or more. The sample as a whole holds a higher share of strong results than the screen did.

The molecules below were run on Plasmodium berghei (assay: Screen against P. berghei liver stage (PbLuc), transformed with Luciferase, at 2uM). Settings: tested at 2 uM.
Assay type: functional, HepG2

**Q.** How did the INHIBITION turn out when `c1ccc(-c2noc(C3CCN(CCn4cccn4)CC3)n2)cc1` was run?
**A.** 43.44%

**Q.** Which INHIBITION does the source give for `Cc1cc(C)c(S(=O)(=O)Nc2c(C)nc(N(C)C)nc2C)cc1C` here?
**A.** -46.61%

**Q.** Which INHIBITION does the source give for `Cc1nc(C)c(CN(C)C2CCN(C(=O)OC(C)(C)C)CC2)s1` here?
**A.** 73.62%

**Q.** How did the INHIBITION turn out when `Cc1cccc(NCCNc2ccc(C#N)cn2)n1` was run?
**A.** 60.79%

**Q.** For `Cc1noc(C)c1-c1ccc(C2CCCN2C(=O)c2ccncn2)nc1` (stereo unspecified), which INHIBITION is on record?
**A.** 5.15%

**Q.** With `Cc1ccc(S(=O)(=O)NCc2cccc(C(=O)N3CCCC3)c2)cc1F` as the molecule, how does the INHIBITION read?
**A.** 47.84%

**Q.** Which INHIBITION does the source give for `CNC(=O)COc1cccc(CNC(=O)c2c(C)noc2C)c1` here?
**A.** 24.36%

**Q.** How did the INHIBITION turn out when `CC(C)Oc1ccccc1CNC(=O)N(C)C(C)CS(C)(=O)=O` (stereo unspecified) was run?
**A.** -25.21%

**Q.** Which INHIBITION does the source give for `CCN(Cc1ccncc1)CC1(O)CCN(C(=O)c2ccccc2C)C1` (stereo unspecified) here?
**A.** 44.07%

**Q.** `COc1ccccc1-c1cc(NC(=O)CCS(=O)(=O)C2CCCC2)[nH]n1` was tested. Which INHIBITION did it give?
**A.** -43.66%

**Q.** `CC(C)CC(O)C1CCN(C(=O)c2ccc(C(F)(F)F)nc2O)CC1` (stereo unspecified) was tested. Which INHIBITION did it give?
**A.** 72.05%

**Q.** `Cc1nnc(N2CC[C@@H](OCC3CC3)[C@@H](Cc3ccccc3)C2)s1` was tested. Which INHIBITION did it give?
**A.** 1.74%

**Q.** For `CCS(=O)(=O)N1CCC(c2nnc(C(F)(F)F)o2)CC1`, which INHIBITION is on record?
**A.** 14.97%

**Q.** With `O=C(Cc1cccs1)NCC1COCc2c(-c3ccoc3)nnn2C1` (stereo unspecified) as the molecule, how does the INHIBITION read?
**A.** 24.34%

**Q.** How did the INHIBITION turn out when `Cn1ncnc1CNc1ccccc1C(=O)NC(C)(C)C` was run?
**A.** -38.42%

**Q.** How did the INHIBITION turn out when `Cc1ccc(N2CC[C@@H]3O[C@@H](COCc4cccnc4)CC[C@@H]32)nn1` was run?
**A.** -64.19%

**Q.** For `CCn1cc(NC(=O)NCC(c2cccc(F)c2)N(C)C)cn1` (stereo unspecified), which INHIBITION is on record?
**A.** -41.59%

**Q.** `CC(=O)N(CCc1nc(-c2cc(C(N)=O)oc2C)cs1)C(C)C` was tested. Which INHIBITION did it give?
**A.** 10.22%

**Q.** Which INHIBITION does the source give for `Cc1nc(C)c(CN2CCOC[C@H](Oc3ccccc3)C2)s1` here?
**A.** 64.92%

**Q.** `Cc1nc(C)n(CC2CCCCN2CCCS(C)(=O)=O)n1` (stereo unspecified) was tested. Which INHIBITION did it give?
**A.** -12.84%

**Q.** `Cc1nc(CN2CCCC(N(C)Cc3nc(CC(C)C)no3)C2)no1` (stereo unspecified) was tested. Which INHIBITION did it give?
**A.** 23.86%

**Q.** How did the INHIBITION turn out when `Cc1ncnc2c1CCN(C(=O)c1ccoc1)CC2` was run?
**A.** 33.47%

**Q.** How did the INHIBITION turn out when `CCOC(=O)[C@]12CCCN(Cc3cccs3)C[C@H]1CN(C(C)C)C2` was run?
**A.** -10.41%

**Q.** Which INHIBITION does the source give for `COc1c[nH]c(C(=O)Nc2nc(C)cs2)cc1=O` here?
**A.** 79.68%

**Q.** For `O=C(c1cccc(CNS(=O)(=O)c2ccc(F)cc2)c1)N1CCCC1`, which INHIBITION is on record?
**A.** 51.94%

**Q.** `COc1ccc(C(=O)N2CCOCC2c2ccc(C)o2)cc1` (stereo unspecified) was tested. Which INHIBITION did it give?
**A.** 39.93%

**Q.** How did the INHIBITION turn out when `O=C(NCc1cc(-c2ccccc2)no1)NC1CCCCNC1=O` (stereo unspecified) was run?
**A.** 65.38%

**Q.** How did the INHIBITION turn out when `CCOc1ccccc1Nc1nc2c(C)nn(C)c2c(=O)n1C` was run?
**A.** -51.9%

**Q.** For `Cc1nccn1CCN1C(=O)CC2(CCCC2)CC1=O`, which INHIBITION is on record?
**A.** -50.2%

**Q.** Which INHIBITION does the source give for `Cc1nc(N)ncc1C(=O)N1CCCC1(C)C(=O)N(C)C` (stereo unspecified) here?
**A.** 50.17%

**Q.** Which INHIBITION does the source give for `COC(=O)[C@@H](Nc1nc(C2CCCC2)nc2c1cnn2C)[C@@H](C)O` here?
**A.** 40.4%

**Q.** For `C[C@@H]1CN(Cc2nc(C(N)=O)no2)CC[C@@]1(O)C1CC1`, which INHIBITION is on record?
**A.** 59.1%

**Q.** Which INHIBITION does the source give for `CCc1cc(NCCCN(C)C2CCCC2)ncn1` here?
**A.** 36.22%

**Q.** For `Cc1nc(CNC(=O)NC(C)c2ccc3c(c2)OCCO3)cs1` (stereo unspecified), which INHIBITION is on record?
**A.** 21.69%

**Q.** With `CC(=O)N1CCN(CCNc2ncc(Br)cc2C)CC1` as the molecule, how does the INHIBITION read?
**A.** 12.43%

**Q.** `CC(=O)N(Cc1noc(C)n1)C1CCN(CC(=O)N(C)C2CC2)C1` (stereo unspecified) was tested. Which INHIBITION did it give?
**A.** -3.97%

**Q.** For `O=C(c1ccc(-n2cccn2)nc1)N1CCCC(n2cccn2)C1` (stereo unspecified), which INHIBITION is on record?
**A.** -9.61%

**Q.** `CC(=O)N1CCC2(CCN(S(=O)(=O)c3ccccc3)CC2)C1` was tested. Which INHIBITION did it give?
**A.** 11.18%

**Q.** Which INHIBITION does the source give for `c1cncc(COCC2CN(Cc3ccncc3)Cc3ccnn3C2)c1` (stereo unspecified) here?
**A.** -34.65%

**Q.** For `COc1ccc(C(C)NCc2nnc(C)s2)cc1F` (stereo unspecified), which INHIBITION is on record?
**A.** 52.98%

**Q.** For `COc1cc(CN(C)C(=O)NCCC(=O)NC2CCCC2)ccc1SC`, which INHIBITION is on record?
**A.** 49.88%

**Q.** Which INHIBITION does the source give for `Cc1n[nH]cc1CNC1CCN(c2ccccc2)CC1` here?
**A.** 7.83%

**Q.** How did the INHIBITION turn out when `CC(C)CN1C(=O)CO[C@@H]2CNC[C@H]21` was run?
**A.** 70.31%

**Q.** Which INHIBITION does the source give for `Cc1cc(O)n(-c2ccccc2Cl)c(=O)c1C#N` here?
**A.** 3.1%

**Q.** With `O=C(Cc1ccccn1)N1CCn2cc(Cn3cncn3)nc2C1` as the molecule, how does the INHIBITION read?
**A.** -33.15%

**Q.** With `COc1cccc(C(=O)Nc2ccc(OCCC(N)=O)cc2)c1OC` as the molecule, how does the INHIBITION read?
**A.** -20.19%

**Q.** How did the INHIBITION turn out when `O=C(c1ccc2c(c1)COC2)N1CCC(Nc2cccnn2)CC1` was run?
**A.** 31.19%

**Q.** With `CN(C)c1ccc(C(=O)NCCCNc2ccc(C(F)(F)F)cn2)cc1` as the molecule, how does the INHIBITION read?
**A.** 25.74%

**Q.** `CCOCC1CN(CC2CC2)Cc2nn(C)cc21` (stereo unspecified) was tested. Which INHIBITION did it give?
**A.** 4.99%

**Q.** With `CC(=O)N1CCCC1c1cc(N2CCN(CC3CC3)CC2)cc(C)n1` (stereo unspecified) as the molecule, how does the INHIBITION read?
**A.** 6.89%

**Q.** `COc1ccc(S(=O)(=O)Cc2cc(C)on2)cc1` was tested. Which INHIBITION did it give?
**A.** 21.24%

**Q.** `Cc1ccc(CNc2cnn(CC(F)F)c2)cc1C` was tested. Which INHIBITION did it give?
**A.** 55.43%

**Q.** With `CCc1csc(C2CCCN(C(=O)c3ccc(OC)nn3)C2)n1` (stereo unspecified) as the molecule, how does the INHIBITION read?
**A.** 11.18%

**Q.** With `O=C(Cc1cccs1)N1CC(c2nc(-c3cnccn3)no2)C1` as the molecule, how does the INHIBITION read?
**A.** 50.2%

**Q.** For `CNC(=O)CN1CCOCC12CCN(Cc1ccncc1)CC2`, which INHIBITION is on record?
**A.** 34.47%

**Q.** How did the INHIBITION turn out when `COc1cc(OC)c(CNC(=O)NCC(=O)N2CCCC2)c(OC)c1` was run?
**A.** -19.51%
